The values below come from ChEMBL document CHEMBL3433997, “St. Jude Leishmania screening dataset” (2016).

Common to all, as to type: functional
Experiment [1] addresses Solute carrier family 2, facilitated glucose transporter member 1 (Homo sapiens) (UniProt P11166). As to the kind of experiment: ST_JUDE_LEISH: Cytotoxicity at 2uM final concentration against transgenic Leishmania Mexicana promastigotes LmGLUT1 that are glucose transport deficient and complemented with the human glucose transporter GLUT1. Activity is measured by DNA content using SYBR green in vitro.

The target in experiment [2] is Hexose transporter 1 (Plasmodium falciparum) (UniProt O97467). Kind of experiment: ST_JUDE_LEISH: Cytotoxicity at 2uM final concentration against transgenic Leishmania Mexicana promastigotes LmPfHT that are glucose transport deficient and complemented with the Plasmodium falciparum hexose transporter. Activity is measured by DNA content using SYBR green in vitro.
The target of experiment [3] is Glucose transporter (Leishmania mexicana) (UniProt O61059). Kind of experiment: ST_JUDE_LEISH: Cytotoxicity at 2uM final concentration against transgenic Leishmania Mexicana promastigotes LmGT2 that are glucose transport deficient and complemented with the L. Mexicana glucose transporter 2. Activity is measured by DNA content using SYBR green in vitro.

Chain of Solute carrier family 2, facilitated glucose transporter member 1 (Homo sapiens) (P11166 whole entry): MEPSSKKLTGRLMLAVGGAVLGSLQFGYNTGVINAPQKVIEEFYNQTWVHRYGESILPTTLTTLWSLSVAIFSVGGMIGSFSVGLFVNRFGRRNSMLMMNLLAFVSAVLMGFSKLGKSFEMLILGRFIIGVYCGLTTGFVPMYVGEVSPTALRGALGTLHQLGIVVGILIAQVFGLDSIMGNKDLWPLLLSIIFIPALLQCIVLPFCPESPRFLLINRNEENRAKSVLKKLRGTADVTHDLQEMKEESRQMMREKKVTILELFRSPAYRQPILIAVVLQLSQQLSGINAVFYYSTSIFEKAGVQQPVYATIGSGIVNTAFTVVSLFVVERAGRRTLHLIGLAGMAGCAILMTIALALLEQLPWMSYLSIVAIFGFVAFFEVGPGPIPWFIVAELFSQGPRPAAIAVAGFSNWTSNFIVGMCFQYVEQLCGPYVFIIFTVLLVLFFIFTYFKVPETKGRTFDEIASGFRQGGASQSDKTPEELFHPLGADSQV

Broadly, the inhibition is the drop in the measured response relative to a control, in per cent. As to `Cc1nc2ccc3ccc(CNc4ccc5c(c4)CN([C@@H](CCC(=O)O)C(=O)O)C5=O)cc3c2c(=O)[nH]1`, the results for the inhibition in experiment [1], in experiment [2] and in experiment [3] were 1.71%, -0.99% and -1.52%, respectively.

Turning to `CC(=NNC(S)=NC(c1ccccc1)c1ccccc1)c1ccccn1`, the values for the inhibition in experiment [1], in experiment [2] and in experiment [3] were 61%, 58.8% and 32%, respectively.

Take `CC1CCN(C(=O)CSc2nc(-c3ccc(C(C)C)cc3)no2)CC1`: the inhibition was found to be 7.2% in experiment [1], 9.21% in experiment [2] and 6.14% in experiment [3].

For the compound `CCN(CC)CCCC(C)N=c1cc(C=Cc2ccccc2Cl)[nH]c2cc(Cl)ccc12` (centres undefined), the inhibition in experiment [1] was determined as 3.06%; in experiment [2], 3.03%; in experiment [3], 1.56%.

For `Cc1ccc(Nc2nccc(NCC(O)c3cccc(F)c3)n2)cc1` (centres undefined), the inhibition in experiment [1] was 0.93%; in experiment [2] it was 1.15%; in experiment [3], -0.59%.

Regarding `Fc1ccc2[nH]c(-c3cccc(-c4ccc(CN5CCC(CCN6CCCCC6)CC5)cc4)c3)nc2c1`, the inhibition was -0.64% in experiment [1], 4.58% in experiment [2] and 10.4% in experiment [3].

`CC(C)N1CCC(N(Cc2ccc(-c3ccc(C(F)(F)F)cc3)cc2)C(=O)Cn2c(SCc3cccc(F)c3F)nc(=O)c3ccccc32)CC1`: the figures for the inhibition in experiment [1], in experiment [2] and in experiment [3] were 6.03%, 4.99% and 4.15%, respectively.

For the compound `COc1cc2nc(C)nc(Nc3cccc(Br)c3)c2cc1OC`, the figures for the inhibition in experiment [1], in experiment [2] and in experiment [3] were -0.77%, -0.52% and -0.03%, respectively.

In the case of `O=S1(=O)C=C(c2ccccc2)CC1`, the inhibition in experiment [1] stood at 1.23%; in experiment [2], 1.28%; in experiment [3], 1.41%.

Turning to `COc1ccccc1-c1csc(C(=O)NCC2CCN(Cc3ccc(C(C)(C)C)cc3)C2)c1` (centres undefined), the inhibition in experiment [1] was 1.44%; in experiment [2] it was 0.16%; in experiment [3], 0.22%.

For `Brc1ccc(Nc2nc(NCc3ccccc3)c3ccccc3n2)cc1`, the inhibition in experiment [1] came to 22.6%; in experiment [2] it was 16.5%; in experiment [3], 6.03%.

Consider `C[C@@H](CC1CCCCC1)OC(=O)N(C)[C@@H]1CCN(C#N)C1`, for which the results for the inhibition in experiment [1], in experiment [2] and in experiment [3] were 14.6%, 10.3% and 10.5%, respectively.

As to `CCN(CC)CCN(Cc1ccc(-c2ccc(C(F)(F)F)cc2)cc1)C(=O)Cn1c(CCc2ccc(F)c(C#N)c2)nc(=O)c2ccccc21`, the inhibition in experiment [1] amounted to 6.73%; in experiment [2] it was 7.67%; in experiment [3] it was 8.84%.

`Oc1cccc(Nc2ccnc3cc(-c4ccncc4)ccc23)c1`: the inhibition in experiment [1] turned out to be 10.6%; in experiment [2] it was 9.58%; in experiment [3], 8.68%.

Turning to `O=C1OC2(CCN(Cc3cccc(-c4ncc[nH]4)c3)CC2)CN1CCNCc1ccccc1`, the inhibition is 1.81% in experiment [1], 1.4% in experiment [2] and -0.76% in experiment [3].

As for `COc1ccc(NC(=O)/C=C/c2ccccc2Cl)cc1OCCN1CCC(NCc2ccccc2)CC1`, the inhibition amounted to 3.15% in experiment [1], 2.49% in experiment [2] and 0.75% in experiment [3].

With `O=C(Nc1cccc(OC2CCN(Cc3ccccc3)CC2)c1)c1ccc(Cl)c(Cl)c1`, the inhibition is 3.35% in experiment [1], 1.85% in experiment [2] and 3.44% in experiment [3].

As for `O=C(NCCNc1ccnc(NCc2ccc(F)cc2)n1)c1cc2ccccc2s1`, the inhibition in experiment [1] was 4.76%; in experiment [2] it was 4.26%; in experiment [3], -0.4%.

Take `Oc1ccc(-c2ccccc2)cc1CNC1CCCCC1`: the results for the inhibition in experiment [1], in experiment [2] and in experiment [3] were 2.86%, 0.92% and 2.38%, respectively.

In the case of `COc1ccc(CN2CCCN(Cc3cccc(NC(=O)c4ccc(Cl)c(Cl)c4)c3)CC2)cc1`, the inhibition in experiment [1] turned out to be 2.61%; in experiment [2], 4.62%; in experiment [3] it was 0.01%.

With `O=C(Nc1ccc2c(c1)CCC2)c1cccc(N2CCN(c3ccncc3)CC2)c1`, the inhibition in experiment [1] amounted to 1.86%; in experiment [2], 4.51%; in experiment [3], 1.58%.

Regarding `O=C(c1ccc([N+](=O)[O-])o1)N1CCN(c2nc3c(F)cc(F)cc3s2)CC1`, the inhibition stood at 21% in experiment [1], 6.03% in experiment [2] and 7.31% in experiment [3].

As to `O=C1C(=Cc2c(O)ccc3ccccc23)SC(=NCc2ccccc2)N1Cc1ccccc1`, the inhibition in experiment [1] stood at 3.93%; in experiment [2], 2.01%; in experiment [3] it was 3.38%.

Consider `CC(=O)N(Cc1nc(-c2cc(C(F)(F)F)cc(C(F)(F)F)c2)cs1)c1c(C)cccc1C`, for which the inhibition in experiment [1] is 4.36%; in experiment [2], 4.86%; in experiment [3], 4.36%.

On to `O=C(Nc1ccc(-c2nc3ccc(NC(=O)c4ccc(Br)cc4)cc3[nH]2)cc1)c1ccc(Br)cc1`, for which the inhibition in experiment [1] is -0.81%; in experiment [2] it was -0.68%; in experiment [3], -2.77%.

Turning to `FC(F)(F)c1cccc(Nc2nc3nonc3nc2NC2C3CC4CC(C3)CC2C4)c1` (centres undefined), the inhibition in experiment [1] stood at 3.05%; in experiment [2], 1.79%; in experiment [3], 0.47%.

Take `N#Cc1cccc(C(=O)Nc2ccc(-c3nc4ccccc4[nH]3)cc2)c1`: the inhibition in experiment [1] was 0.28%; in experiment [2] it was -0.34%; in experiment [3], -0.95%.

As to `CCN(CC)CCN(Cc1ccc(-c2ccc(C(F)(F)F)cc2)cc1)C(=O)Cn1c(CCc2cccc(F)c2F)nc(=O)c2cccnc21`, the values for the inhibition in experiment [1], in experiment [2] and in experiment [3] were 0.41%, 2.07% and 1.66%, respectively.

As to `O=C(C(=O)c1ccc(Nc2ccnc3cc(-c4ccccn4)ccc23)cc1)c1ccccc1`, the inhibition in experiment [1] was -1.32%; in experiment [2] it was -0.47%; in experiment [3] it was -2.63%.

On to `O=C(Nc1ccc(N2CCN(Cc3ccccc3)CC2)cc1)c1cccs1`, for which the values for the inhibition in experiment [1], in experiment [2] and in experiment [3] were 0.15%, 0.83% and -1.68%, respectively.

With `O=[N+]([O-])c1cc(C(c2ccc(O)c([N+](=O)[O-])c2)C(Cl)(Cl)Cl)ccc1O`, the inhibition in experiment [1] was found to be 9.43%; in experiment [2], 9.85%; in experiment [3] it was 7.92%.

Regarding `CN(C)c1ccc(CN2CCCC(CNC(=O)c3ccc(-c4cccc(C(F)(F)F)c4)s3)C2)cc1` (centres undefined), the values for the inhibition in experiment [1], in experiment [2] and in experiment [3] were 1.33%, 1.64% and -0.14%, respectively.

On to `CCCCCCn1c2c(c(=N)c3c1CCC3)CCC2`, for which the inhibition in experiment [1] is 86.4%; in experiment [2], 85.9%; in experiment [3], 83.1%.
